Test results reported in PubChem BioAssay.
Active and inactive are the calls of the source.

What was measured:
[1] = binders of probe aFSTL3 on microarray, primary screen, stem cell growth factor project, biochemical, small-molecule microarray, fluorescence 635/667 (AID 1064); details: higher = more signal;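 further: measures binding of the biotinylated anti-FSTL3 antibody to printed compounds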
[2] = binders from COS7 lysate, DM2A8 probe, primary screen, torsin A project, cell lysate, small-molecule microarray, fluorescence 635/667 (AID 1065); details: higher = more signal, COS7 lysate expressing mutant human TOR1A
[3] = binders of probe aFGF2 on microarray, primary screen, stem cell growth factor project, biochemical, small-molecule microarray, fluorescence 635/667 (AID 1067); details: higher = more signal;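 further: measures binding of biotinylated aFGF2 protein to printed compounds on slides; z-score merges feature fluorescence and signal-to-noise across triplicate slides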
[4] = binders of probe aFGF10 on microarray, primary screen, stem cell growth factor project, biochemical, small-molecule microarray, fluorescence 635/667 (AID 1071); details: higher = more signal;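 further: score merges 667 nm spot intensity and signal to noise from triplicate slides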
[5] = molecular target: Neurogenic locus notch homolog protein 2 (Homo sapiens) (UniProt Q04721); assay: Notch2 binders on small-molecule microarrays, primary screen, biochemical, small-molecule microarray, 635 nm fluorescence, stem cell growth factors (AID 1073); details: Notch2 binding, higher = more signal
[6] = molecular target: Pro-neuregulin-1, membrane-bound isoform (Homo sapiens) (UniProt Q02297); assay: NRG1 binders on small-molecule microarrays, primary screen, psychiatric disease protein project, biochemical, small-molecule microarray, fluorescence 635/667 (AID 1075); details: NRG1 binding, 635 nm fluorescence, higher = more signal;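 further: score combines 667 nm spot fluorescence with signal to noise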
[7] = test system: Neuregulin-1 EGF-like domain; assay: binders of neuregulin-1 EGF-like domain, primary screen, biochemical, small-molecule microarray, 635 nm fluorescence (AID 1081); details: small-molecule microarray binding, higher = more signal;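 further: binding of the protein to compounds printed on small-molecule microarray slides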
[8] = FRG1 promoter luciferase signal modulators, primary screen, FRG1 inhibition for FSHD, cell-based, C2C12 myotubes, firefly/Renilla luciferase, luminescence (AID 1084); details: higher = more signal, called active from +8 up or from −8 down
[9] = binders of probe aFST on microarray, primary screen, stem cell growth factor project, biochemical, small-molecule microarray, fluorescence 635/667 (AID 1086); details: higher = more signal;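 further: score merges 667 nm fluorescence with signal-to-noise of each printed compound spot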
[10] = binders of probe aHhip on microarray, primary screen, stem cell growth factor project, biochemical, small-molecule microarray, fluorescence 635/667 (AID 1087); details: higher = more signal;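 further: score merges spot fluorescence at 667nm with spot signal to noise ratio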
[11] = test system: PRMT1 (protein arginine N-methyltransferase 1); assay: PRMT1 binders on small-molecule microarrays, primary screen, biochemical, small-molecule microarray, 635 nm fluorescence (AID 1088); details: small-molecule microarray binding, higher = more signal;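 further: binding of Prmt1 protein to compounds spotted on small-molecule microarray slides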
[12] = yeast growth modulation, basal conditions, primary screen, YJM789 clinical isolate, OD600, 24 h (AID 1089);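 further: growth of clinical yeast isolate S. cerevisiae YJM 789 seeded 1000 cells per well; test concentration not given here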; details: S. cerevisiae YJM789 growth, higher = more signal, called active from +8 up or from −8 down
[13] = fission yeast growth modulation, primary screen, strain 972, OD600, 24 h, no modulator (AID 1090);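 further: basal condition with compound alone and no growth modifier present; test concentration not given here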; details: S. pombe 972 growth, higher = more signal, called active from +8 up or from −8 down
[14] = S. cerevisiae growth modulation with rapamycin, primary screen, strain BY4716, OD600, 96 h (AID 1091); details: higher = more signal, called active from +8 up or from −8 down; further: test concentration not given here
[15] = molecular target: Torsin-1A-interacting protein 2 (Homo sapiens) (UniProt Q8NFQ8); assay: LULL1 binders on small-molecule microarray, primary screen, cell lysate, human LULL1 lysate, 635/667 nm fluorescence (AID 1092); details: hLULL1 lysate binding, 635 nm fluorescence, higher = more signal;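 further: probe is lysate of COS7 cells overexpressing human LULL1; score merges per-feature 667 nm fluorescence with signal-to-noise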
[16] = E. coli growth modulation, two-sided OD650, primary screen, E. coli filamentation project, strain DRC41, 24 h (AID 1093); details: OD650, 24 h, higher = more signal, called active from +8 up or from −8 down;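 further: MC1000 strain lacking acrAB efflux and sulA so SOS filamentation is blocked; test concentration not given here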
[17] = small-molecule microarray binders of probe aLefty2, primary screen, biochemical, biotinylated probe, 635/667 nm fluorescence (AID 1094); details: higher = more signal;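 further: score merges spot fluorescence near 667 nm with spot signal-to-noise ratio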
[18] = test system: Noggin (protein binding on small-molecule microarray); assay: Noggin binders on small-molecule microarray, primary screen, biochemical, 635/667 nm fluorescence (AID 1095); details: 635 nm fluorescence, higher = more signal;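 further: score merges 667 nm feature fluorescence with signal to noise over triplicate slides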
[19] = molecular target: Neurogenic locus notch homolog protein 3 (Homo sapiens) (UniProt Q9UM47); assay: NOTCH3 binders on small-molecule microarray, primary screen, biochemical, 635/667 nm fluorescence (AID 1096); details: NOTCH3 binding, 635 nm fluorescence, higher = more signal
[20] = small-molecule microarray binders of probe aEGFR, primary screen, biochemical, biotinylated probe, 635/667 nm fluorescence (AID 1097); details: higher = more signal;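 further: probe is a biotinylated anti-EGFR antibody binding compounds printed on slides; score combines fluorescence near 667 nm and signal to noise of each spot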

Torsin-1A-interacting protein 2 (Homo sapiens), sequence (Q8NFQ8 whole entry, looked up): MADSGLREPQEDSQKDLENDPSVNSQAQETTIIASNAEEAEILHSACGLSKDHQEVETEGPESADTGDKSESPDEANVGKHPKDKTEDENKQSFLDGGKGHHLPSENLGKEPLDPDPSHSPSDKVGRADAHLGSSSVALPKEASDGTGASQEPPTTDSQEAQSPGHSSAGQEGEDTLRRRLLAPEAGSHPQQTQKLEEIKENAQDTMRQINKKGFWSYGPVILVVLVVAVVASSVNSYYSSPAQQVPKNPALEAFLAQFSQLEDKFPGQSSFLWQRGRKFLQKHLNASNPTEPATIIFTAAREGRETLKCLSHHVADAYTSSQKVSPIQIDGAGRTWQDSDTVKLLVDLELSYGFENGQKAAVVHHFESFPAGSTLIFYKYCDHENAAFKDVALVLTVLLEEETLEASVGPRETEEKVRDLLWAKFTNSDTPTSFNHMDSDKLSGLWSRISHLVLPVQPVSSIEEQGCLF
Neurogenic locus notch homolog protein 3 (Homo sapiens), sequence (Q9UM47 whole entry, looked up): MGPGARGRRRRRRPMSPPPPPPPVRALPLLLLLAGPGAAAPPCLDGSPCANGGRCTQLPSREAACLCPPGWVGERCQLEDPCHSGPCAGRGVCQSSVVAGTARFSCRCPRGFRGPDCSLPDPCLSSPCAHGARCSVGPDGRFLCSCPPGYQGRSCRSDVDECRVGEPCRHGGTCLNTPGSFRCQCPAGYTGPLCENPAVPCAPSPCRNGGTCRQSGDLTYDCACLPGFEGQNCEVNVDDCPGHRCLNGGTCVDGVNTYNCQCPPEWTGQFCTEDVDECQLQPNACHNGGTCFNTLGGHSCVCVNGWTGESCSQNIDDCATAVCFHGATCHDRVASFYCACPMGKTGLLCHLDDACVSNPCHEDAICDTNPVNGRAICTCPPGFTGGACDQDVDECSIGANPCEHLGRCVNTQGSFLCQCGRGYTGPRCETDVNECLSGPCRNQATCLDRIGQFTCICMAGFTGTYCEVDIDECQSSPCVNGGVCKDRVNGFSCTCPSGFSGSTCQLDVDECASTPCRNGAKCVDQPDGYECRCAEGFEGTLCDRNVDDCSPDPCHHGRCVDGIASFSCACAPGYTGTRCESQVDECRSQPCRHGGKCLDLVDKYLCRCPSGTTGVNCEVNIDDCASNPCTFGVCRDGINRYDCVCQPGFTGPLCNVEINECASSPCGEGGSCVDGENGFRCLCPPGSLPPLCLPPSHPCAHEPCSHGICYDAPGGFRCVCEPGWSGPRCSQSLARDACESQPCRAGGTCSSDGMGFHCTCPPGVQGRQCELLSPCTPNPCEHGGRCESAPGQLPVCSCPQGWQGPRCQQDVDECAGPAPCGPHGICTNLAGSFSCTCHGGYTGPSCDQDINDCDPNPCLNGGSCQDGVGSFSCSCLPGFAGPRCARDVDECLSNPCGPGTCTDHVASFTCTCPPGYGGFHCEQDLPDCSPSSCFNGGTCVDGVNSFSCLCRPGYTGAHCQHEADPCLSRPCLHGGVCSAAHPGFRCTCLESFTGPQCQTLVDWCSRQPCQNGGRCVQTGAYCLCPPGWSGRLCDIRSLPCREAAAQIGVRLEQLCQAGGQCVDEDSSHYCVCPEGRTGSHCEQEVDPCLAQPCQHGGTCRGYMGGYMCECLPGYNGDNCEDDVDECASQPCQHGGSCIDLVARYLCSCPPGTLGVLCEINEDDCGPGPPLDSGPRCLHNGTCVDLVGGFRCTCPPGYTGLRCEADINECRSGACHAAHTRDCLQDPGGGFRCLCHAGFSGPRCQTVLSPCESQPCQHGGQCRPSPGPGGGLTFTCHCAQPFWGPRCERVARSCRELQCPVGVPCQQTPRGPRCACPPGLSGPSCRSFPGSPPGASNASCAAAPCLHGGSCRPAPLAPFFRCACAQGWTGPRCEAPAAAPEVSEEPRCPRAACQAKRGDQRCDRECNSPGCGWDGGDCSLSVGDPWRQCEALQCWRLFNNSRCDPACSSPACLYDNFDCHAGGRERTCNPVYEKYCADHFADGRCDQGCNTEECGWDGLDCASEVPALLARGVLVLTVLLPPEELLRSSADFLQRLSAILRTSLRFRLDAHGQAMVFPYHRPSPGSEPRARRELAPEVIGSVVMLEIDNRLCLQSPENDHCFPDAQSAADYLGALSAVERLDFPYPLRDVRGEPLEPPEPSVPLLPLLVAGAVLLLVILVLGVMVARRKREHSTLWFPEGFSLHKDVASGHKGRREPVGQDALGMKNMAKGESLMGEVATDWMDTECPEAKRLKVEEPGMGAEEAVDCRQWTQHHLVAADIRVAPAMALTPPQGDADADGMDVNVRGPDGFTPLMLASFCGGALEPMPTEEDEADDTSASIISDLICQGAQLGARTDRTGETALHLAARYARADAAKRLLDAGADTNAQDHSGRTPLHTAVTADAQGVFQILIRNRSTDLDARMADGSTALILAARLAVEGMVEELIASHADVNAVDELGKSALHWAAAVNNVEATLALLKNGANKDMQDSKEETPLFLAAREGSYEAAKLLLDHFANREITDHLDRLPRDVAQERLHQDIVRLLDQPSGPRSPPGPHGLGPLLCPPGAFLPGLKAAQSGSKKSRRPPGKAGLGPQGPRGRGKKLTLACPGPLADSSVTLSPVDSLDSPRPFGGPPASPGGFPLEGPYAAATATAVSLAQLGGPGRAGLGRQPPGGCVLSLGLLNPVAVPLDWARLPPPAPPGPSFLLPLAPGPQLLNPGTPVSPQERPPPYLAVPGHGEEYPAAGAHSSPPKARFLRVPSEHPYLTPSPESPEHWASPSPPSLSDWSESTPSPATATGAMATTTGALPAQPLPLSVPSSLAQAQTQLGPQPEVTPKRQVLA
Pro-neuregulin-1, membrane-bound isoform (Homo sapiens), sequence (Q02297 whole entry, looked up, the tested form may be a part, canonical isoform): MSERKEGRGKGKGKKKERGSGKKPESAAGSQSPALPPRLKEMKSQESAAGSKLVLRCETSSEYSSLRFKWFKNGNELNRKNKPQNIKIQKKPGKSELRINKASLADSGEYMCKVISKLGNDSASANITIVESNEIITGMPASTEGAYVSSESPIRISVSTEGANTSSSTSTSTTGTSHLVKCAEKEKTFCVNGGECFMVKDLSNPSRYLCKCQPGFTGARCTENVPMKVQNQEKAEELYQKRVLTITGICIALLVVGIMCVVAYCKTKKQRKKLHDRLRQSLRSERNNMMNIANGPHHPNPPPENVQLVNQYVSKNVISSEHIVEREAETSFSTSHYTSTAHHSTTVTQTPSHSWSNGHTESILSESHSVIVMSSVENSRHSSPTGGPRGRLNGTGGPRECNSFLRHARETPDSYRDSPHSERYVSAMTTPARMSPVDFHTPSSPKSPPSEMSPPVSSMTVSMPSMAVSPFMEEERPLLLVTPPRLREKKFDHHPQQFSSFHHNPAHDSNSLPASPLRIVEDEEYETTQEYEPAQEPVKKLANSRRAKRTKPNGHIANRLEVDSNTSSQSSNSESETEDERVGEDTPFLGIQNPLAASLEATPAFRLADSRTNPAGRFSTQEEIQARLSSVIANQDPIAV

| SMILES | composite z-score [1] | composite z-score [2] | composite z-score [3] | composite z-score [4] | composite z-score [5] | composite z-score [6] | composite z-score [7] | z-score [8] | composite z-score [9] | composite z-score [10] | composite z-score [11] | z-score [12] | z-score [13] | z-score [14] | composite z-score [15] | z-score [16] | composite z-score [17] | composite z-score [18] | composite z-score [19] | composite z-score [20] |
| --- | --- | --- | --- | --- | --- | --- | --- | --- | --- | --- | --- | --- | --- | --- | --- | --- | --- | --- | --- | --- |
| Cc1ccc(S[C@]2(C(=O)NC3CC3)CC(=O)N(C3Cc4ccccc4C3)[C@@H]2c2ccc(CO)cc2I)cc1 | 0.851 | -0.1 | -0.133 | -0.0222 | -0.603 | 0.996 | 0.381 | -2.24 (inactive) | -0.228 | -0.286 | 0.198 | -0.192 (inactive) | -2.85 (inactive) | 3.27 (inactive) | 1.67 | 0.844 (inactive) | -0.0771 | -0.992 | -0.847 | -0.269 |
| O=C1C2C=CC(C(O)C3CCCCC3)N(Nc3ccccc3F)C2C(=O)N1c1ccccc1 (stereo not given) | 0.967 | 0.619 | 0.257 | 0.682 | 1.66 | 1.93 | 1.31 | -0.227 (inactive) | 1.55 | -0.0617 | 1.55 | 0.968 (inactive) | -0.645 (inactive) | 0.515 (inactive) | 3.24 | 0.256 (inactive) | 0.79 | 0.0994 | 1.02 | 0.239 |
| COc1ccc(NN2C(C(O)c3ccc(F)cc3)C=CC3C(=O)N(C4CCCCC4)C(=O)C32)cc1 (stereo not given) | 0.443 | 0.0876 | 0.133 | 0.686 | 1.59 | 1.52 | 1.22 | 1.78 (inactive) | 0.688 | -0.0618 | 1.56 | 0.0646 (inactive) | 1.09 (inactive) | 0.91 (inactive) | 3.24 | -0.637 (inactive) | 0.12 | 0.169 | 1.07 | 0.0903 |
| O=C1N(Cc2ccccc2)Cc2ccccc2C[C@@]12COC(c1ccc(OCCCO)cc1)=N2 | 1.18 | 0.455 | -0.0428 | -0.0784 | -0.0568 | 0.605 | 1.21 | -1.58 (inactive) | 0.419 | 0.369 | 1.38 | 1.92 (inactive) | -1.05 (inactive) | 6.73 (inactive) | 1.79 | 0.615 (inactive) | 0.363 | 0.0489 | 0.117 | -0.0315 |
| C[C@]1(C(=O)NCC(F)(F)F)c2ccccc2C(=O)N(Cc2cc(C(F)(F)F)cc(C(F)(F)F)c2)[C@H]1c1ccc(CO)cc1 | 0.227 | -0.616 | -0.0578 | 0.0766 | -0.317 | 0.275 | 1.11 | 0.549 (inactive) | 0.0351 | -0.0994 | 0.594 | 0.182 (inactive) | -0.0136 (inactive) | -0.0066 (inactive) | 1.35 | 1.07 (inactive) | -0.114 | -0.736 | -0.802 | -0.11 |
| CCCCC(=C=CC[C@H](O)c1ccccc1OCCO)CCO | -0.121 | -0.46 | -0.0579 | 0.656 | -0.543 | 1.4 | 0.787 | 0.125 (inactive) | -0.299 | 0.0749 | 0.95 | 0.149 (inactive) | -0.211 (inactive) | -0.34 (inactive) | 1.04 | 0.288 (inactive) | -0.19 | -0.0419 | -0.102 | -0.0664 |
| C=C[C@H](C)[C@@H](OC(=O)Nc1ccc(SC)cc1)c1ccc(OCCO)cc1 | 0.169 | 0.378 | -0.0408 | 0.0044 | -0.421 | 0.99 | 1.26 | 5.34 (inactive) | 0.0372 | -0.264 | 0.191 | 0.613 (inactive) | -0.583 (inactive) | 1.92 (inactive) | 1.84 | 0.441 (inactive) | -0.0391 | 1.05 | 0.487 | -0.225 |
| CCCNC(=O)[C@@]1(Sc2ccc(C)cc2)CC(=O)N(Cc2cc(C(F)(F)F)cc(C(F)(F)F)c2)[C@@H]1c1ccc(CO)cc1 | 0.708 | -0.332 | -0.0363 | 0.0551 | -0.608 | -0.78 | 0.791 | 0.621 (inactive) | -0.486 | -0.236 | 0.805 | -0.0276 (inactive) | -1.16 (inactive) | -0.835 (inactive) | 1.8 | -0.212 (inactive) | -0.122 | -1.13 | -0.542 | -0.165 |
| CC(C)N1C(=O)[C@@]2(Cc3ccccc31)c1ccccc1C(=O)N(Cc1ccccc1)[C@H]2c1ccc(CO)cc1 | -0.244 | -0.164 | -0.204 | -0.125 | -0.291 | 0.251 | 0.322 | -0.0076 (inactive) | -0.0754 | -0.391 | -0.0364 | 1.43 (inactive) | 0.555 (inactive) | -0.204 (inactive) | 0.0342 | 0.365 (inactive) | -0.578 | 0.209 | -0.508 | -0.424 |
| COCCCNC(=O)[C@@]1(Cc2ccccc2I)c2ccccc2C(=O)N(C2CCCCC2)[C@H]1c1ccc(CO)cc1 | -0.101 | 0.346 | -0.0064 | 0.527 | 0.452 | 0.857 | 1.35 | -4.02 (inactive) | -0.729 | -0.0994 | 1.51 | -1.83 (inactive) | -0.856 (inactive) | -1.11 (inactive) | 2.97 | 0.0355 (inactive) | -0.106 | 0.556 | 0.337 | -0.0512 |
